Compound activity deposited in PubChem by National Center for Advancing Translational Sciences (NCATS).
Sampled rows, rich in hits. Any-hit rate of the full collection: about 8.9%.
KB-3-1 tox = KB-3-1 parental cell cytotoxicity; actives 1.4% (n = 400,000); Potency, µM (top dose mostly 46.1 µM), hits mostly cytotoxic; AID 1347075; KB-3-1 viability, CellTiter-Glo ATP luminescence, 72 h; note: potency is the fitted concentration of half-maximal effect; % is set by controls: 0 for no effect and ±100 for the full control effect; nearly all actives have a fitted effect of over 60% in size
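Cells are dispensed, compounds pinned in, plates held at 37 °C for 72 h, then CellTiter-Glo is added and luminescence read after 10 minutes. Cell line: parental KB-3-1 in phenol-red-free DMEM, 10% FBS.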
DRD3 antagonist = blocks the human D3 dopamine receptor; P35462; D3R cells, DiscoveRx beta-arrestin luminescence, antagonist mode; active compounds read low; max response, negative = inhibition, %; actives 2.5% (n = 360,000); AID 652054; in the data active = max response below about -50%; inconclusive = no clear call, values can overlap the other calls; note: % is set by controls: 0 for no effect and ±100 for the full control effect
Target sequence (P35462 whole entry, looked up): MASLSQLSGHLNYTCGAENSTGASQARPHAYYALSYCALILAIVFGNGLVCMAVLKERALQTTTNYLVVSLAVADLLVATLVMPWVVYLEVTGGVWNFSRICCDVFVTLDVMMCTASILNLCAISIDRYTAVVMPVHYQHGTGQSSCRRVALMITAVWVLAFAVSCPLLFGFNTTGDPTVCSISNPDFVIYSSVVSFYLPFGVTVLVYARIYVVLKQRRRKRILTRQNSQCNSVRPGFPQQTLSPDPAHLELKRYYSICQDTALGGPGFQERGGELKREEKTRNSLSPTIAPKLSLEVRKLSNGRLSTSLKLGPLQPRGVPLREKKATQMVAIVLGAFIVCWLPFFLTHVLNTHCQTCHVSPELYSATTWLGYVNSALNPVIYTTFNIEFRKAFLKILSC
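Cells expressing the human receptor were seeded at 1500 cells/well, incubated overnight at 37 degrees C in 5% CO2, then exposed to library compounds with dopamine controls for 90 minutes at 37 degrees C before luminescent detection.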
MCF10A rerep = induces DNA re-replication in MCF 10a normal breast cells; Potency, µM (doses to about 46.1 µM), without a hit: top-dose activity, positive = re-replication, hits mostly activators; actives 2.9% (n = 350,000); AID 624296; MCF 10A DNA re-replication, Hoechst nuclear intensity, 48 h; note: potency is the fitted concentration of half-maximal effect; % of control where 0% means no effect; nearly all actives have a fitted effect of over 50% in size
KB-V1 cytotox = kills drug-selected multidrug resistant KB-V1 cells; AID 1347076; KB-V1 MDR cells viability, CellTiter-Glo, 72 h; actives 3.4% (n = 400,000); Potency, µM (series often up to 46.1 µM), most hits filed as cytotoxic; note: potency is the fitted concentration of half-maximal effect; % is set by controls: 0 for no effect and ±100 for the full control effect; nearly all actives have a fitted effect of over 60% in size
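Luminescent ATP read-out (CellTiter-Glo, 10 min) measures survival of drug-selected KB-V1 MDR cells after 72 h, 37 degrees C compound exposure. Medium: phenol-red-free DMEM, 10% FBS. Values from fitted concentration-response curves.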
DRD3 agonist = D3 dopamine receptor (human) agonism; P35462; actives 0.58% (n = 410,000); max activation, %; D3R DiscoveRx beta-arrestin cells, luminescence, 90 min; in the data active = max activation above about 30%; note: 0% is about no effect
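Cells at 1500/well, incubated overnight, then treated with pinned compounds (dopamine as control) for 90 min at 37 degrees C. DiscoveRx reagent added for 30 - 60 minutes at room temperature; luminescence read.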
SW480 rereplic = induces DNA re-replication in SW480 colon adenocarcinoma cells; SW480 DNA re-replication, Hoechst DNA content imaging, 48 h; Potency, µM (titrated, usually from 46.1 µM), inactives show at the top dose re-replication activation, actives largely listed as activators; actives 1.8% (n = 340,000); note: potency is the fitted concentration of half-maximal effect; % of control where 0% means no effect; nearly all actives have a fitted effect of over 55% in size
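Per well, 250 cells were exposed to pinned compound for 48 hr. Nuclear DNA was visualised with Hoechst (40 min, 37 C) and total object intensity recorded by fluorescence scanning.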
The depositor's hits bear a star; i = inactive; ? = inconclusive; · = no result shown. Unless noted, calls come from the whole dose curve; as a rule, active = well fitted curve in the direction sought with a large enough effect; inconclusive = small, poorly fitted or top-dose-only effect, or another doubt; inactive = no such curve, though single readings can be large; an effect the other way counts as inactive or inconclusive.

SMILES	KB-3-1 tox	DRD3 antagonist	MCF10A rerep	KB-V1 cytotox	DRD3 agonist	SW480 rereplic
COc1cc(NC(=O)c2cccc(COCC(F)(F)C(F)F)c2)cc(OC)c1OC	?	2.2	?	?	1.4	·
COc1cc(-c2nnc(SCc3c(F)cccc3Cl)o2)cc(OC)c1OC	?	-17.5	?	?	14.3	-0.4%
CCN(CC)S(=O)(=O)c1ccc(C)c(C)c1	i	24.7	0.5%	i	5.1	-1.1%
CCc1cccc(NC(=O)CCc2nc3cccnc3n2-c2ccccc2)c1	i	·	·	i	-11.1	·
COc1ccc(CNC(=O)COc2cc3c(c4oc(=O)cc(C)c24)CCC(C)(C)O3)cc1	i	23.6	?	i	35.8*	-1.3%
N#CCCn1cc(C=C(C#N)C#N)c(-c2ccc(-c3ccccc3)cc2)n1	?	?	?	20.6µM*	-7.0	?
CCOC(=O)c1c(S(=O)(=O)NCC(=O)N2CCN(c3cccc(Cl)c3)CC2)c(C)n(C)c1C	i	·	·	i	-1.1	·
COCCNc1nc(NCc2cc(-c3ccc(OC)cc3)no2)c2sccc2n1	?	19.0	·	18.4µM*	18.9	·
Cc1ccc(NC(=O)NCCc2c(C)nn(C)c2C)cc1Cl	i	·	·	i	-8.1	·
COc1ccc(CCNC(=O)C(=O)NCc2ccc(C)cc2)cc1OC	i	7.1	1.6%	20.6µM*	-0.5	-2.3%
Cc1ccc(NC(=O)CN(C)C(=O)Cc2c[nH]c3ccccc23)cc1	i	-17.0	10.8%	18.4µM*	-16.5	-7.3%
CCc1ccc(-n2nc(CO)c(C(=O)NC(C)c3ccc(Cl)cc3)n2)cc1 (centres undefined)	·	·	·	·	2.9	·
Cc1ccc(S(=O)(=O)N2[C@H](c3cccc(Cl)c3)CC(=O)[C@@H]3CN(S(=O)(=O)c4ccccc4C)[C@H](c4ccc(Cl)cc4)C[C@@H]32)cc1	3.66µM*	-5.1	·	i	-1.6	·
Cc1cccc(C)c1-n1nnnc1C(c1cc2ccccc2o1)N1CCN(C/C=C/c2ccccc2)CC1 (centres undefined)	i	-74.5*	·	i	-18.3	·
S=C(NN=C(c1ccccc1)c1ccccn1)N(Cc1ccccn1)Cc1ccccn1	?	90.9	?	i	0.6	?
COc1ccc(F)c(CN2CCCC(CO)(Cc3cccc(Cl)c3)C2)c1 (centres undefined)	i	?	15.9%	i	-13.9	5.7%
Cc1[nH]c(=O)c(C(=O)/C=C/c2ccccc2F)c2c1CCCC2	6.51µM*	?	3.26µM*	6.51µM*	-6.4	4.11µM*
Clc1ccc(-n2cc(-c3ccc(Br)cc3)[n+]3c2CCCCC3)cc1	?	-29.3	5.7%	i	-13.3	?
COc1ccccc1-c1cc(C(F)(F)F)nc(S(=O)(=O)CCCC(=O)NCc2ccc(F)cc2)n1	?	-67.0*	4.11µM*	i	-8.9	?
CCc1c(C)sc(NC(=O)C2CC2c2ccccc2)c1C(N)=O (centres undefined)	i	7.7	?	6.51µM*	-7.1	16.5%
CCCCc1nc2ccccc2c(=O)n1NC(=O)c1c(O)c2ccccc2n(C)c1=O	13µM*	3.2	9.1%	?	16.0	?
C=CCc1ccccc1OCC(O)CNC(C)C (centres undefined)	i	-60.1*	-1.7%	i	-57.5	16.3%
CCCOc1cccc(C(=O)N(Cc2ccc(OC)c(OC)c2)C2CCS(=O)(=O)C2)c1 (centres undefined)	i	-28.3	-2.3%	16.4µM*	-7.6	-0.9%
O=[N+]([O-])c1ccc(N2CCN(CCO)CC2)cc1NCc1ccco1	i	-62.6*	?	i	-14.1	-2.5%
O=c1[nH][nH]c(=O)c2nc(Nc3ccccc3)ncc12	i	-17.0	-7.4%	i	17.9	-0.6%
O=[N+]([O-])c1ccc(N2CCOCC2)cc1NC(c1ccccc1)c1ccccc1	i	-15.5	14.5%	16.4µM*	-9.7	1.1%
Cc1ccc(CN2CCN(/N=C/c3ccc(C)s3)CC2)c(C)c1	i	-14.0	-67.5%	16.4µM*	-2.5	16.4µM*
Cc1ccc(N2C(=O)C(Cl)=C(N3CCN(C)CC3)C2=O)c(C)c1	i	?	-2.6%	i	-10.9	-2.5%
